MBNL1 CUG block – inhibitors of human MBNL1 binding to CUG repeat RNA | Q9NR56 | TR-FRET MBNL1-His/biotin-(CUG)12 binding, 665/545 ratio | Potency, µM (titrated, usually from 57.5 µM), for the others: at the top dose activity change, negative = inhibition, hits mostly inhibitors | 0.036% of 280,000 active | AID 2675; active = well fitted inhibition curve with a large enough effect in the signal ratio, with a control signal flat, not every such curve was filed as active; inconclusive = small, poorly fitted or top-dose-only effect, or effect the other way, or a change in a side signal; inactive = no such curve, though single readings can be large or run the other way; the % refers to the signal ratio; also: potency is read from the fitted curve at half-maximal effect; % is scaled to controls: 0 for no effect and ±100 for the full control effect
Target sequence (Q9NR56 whole entry, looked up): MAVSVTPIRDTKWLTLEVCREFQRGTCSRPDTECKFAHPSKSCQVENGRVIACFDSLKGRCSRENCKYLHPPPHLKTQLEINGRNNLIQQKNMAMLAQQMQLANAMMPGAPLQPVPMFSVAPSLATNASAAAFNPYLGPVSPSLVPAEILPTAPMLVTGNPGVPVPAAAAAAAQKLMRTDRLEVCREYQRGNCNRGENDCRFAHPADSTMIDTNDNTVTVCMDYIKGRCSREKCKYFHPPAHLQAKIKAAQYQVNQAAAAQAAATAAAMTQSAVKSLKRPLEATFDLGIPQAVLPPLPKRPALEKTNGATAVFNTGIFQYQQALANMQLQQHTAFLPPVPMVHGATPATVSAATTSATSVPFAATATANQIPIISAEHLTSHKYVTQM
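TR-FRET between His-tagged MBNL1 and biotin-(CUG)12 RNA, detected with Tb anti-His antibody (0.055 ng/ul) and streptavidin-XL665 (5 nM), 60 min at room temperature. Compounds titrated 92 nM to 58 uM; 665/545 nm ratio normalized to buffer and complex controls.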
VDR inh – blocks the human vitamin D receptor. P11473. VDR-SRC2-3 peptide fluorescence polarization, 2 h. Potency, µM, for the others: max response, negative = inhibition, most hits filed as inhibitors. 0.93% of 400,000 active; also: potency is read from the fitted curve at half-maximal effect; % is scaled to controls: 0 for no effect and ±100 for the full control effect
Target sequence (P11473 whole entry, looked up): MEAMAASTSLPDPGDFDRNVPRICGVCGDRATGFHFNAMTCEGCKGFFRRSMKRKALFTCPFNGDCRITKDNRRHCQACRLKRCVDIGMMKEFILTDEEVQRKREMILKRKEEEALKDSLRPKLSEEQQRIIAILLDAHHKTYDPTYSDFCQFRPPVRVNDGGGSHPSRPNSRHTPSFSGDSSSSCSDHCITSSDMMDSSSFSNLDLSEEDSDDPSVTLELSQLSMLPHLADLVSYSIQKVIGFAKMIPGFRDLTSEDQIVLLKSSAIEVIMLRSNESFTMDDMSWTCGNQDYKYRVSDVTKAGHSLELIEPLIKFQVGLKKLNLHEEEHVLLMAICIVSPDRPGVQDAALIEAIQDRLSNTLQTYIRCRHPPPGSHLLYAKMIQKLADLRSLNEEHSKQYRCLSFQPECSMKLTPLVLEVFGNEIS
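After 23 nl compound addition and a short centrifugation, plates sat for 2 hours at ambient temperature; polarization of fluorescence then indicated loss of VDR binding to peptide SRC2-3.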
KCNH2 3.1 block – inhibitors of human KCNH2 3.1 potassium channel isoform | AID 720553 | 0.95% of 340,000 active | activity change, % (tested at about 1.8 µM) | U2OS KCNH2 3.1, thallium flux FluxOr; hits give low values;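 active = maximum activity change below -70%; inconclusive = maximum activity change from -70% to -50%; inactive = maximum activity change above -50%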;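 also: thallium influx rate constant from kinetic fluorescence after stimulation buffer; % is scaled to controls: 0 for no effect and ±100 for the full control effect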
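U2OS cells transduced with KCNH2 3.1 mutant virus (1.77 x 10^8 /mL, 4 h), plated overnight at 37 C, loaded 45 min with FluxOr dye plus Red40 quencher. Thallium flux rate constant from kinetic reads after stimulation buffer, normalised to controls.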
KCNH2 WT inh – blocks the wildtype human KCNH2 potassium channel | U2OS, BacMam KCNH2, thallium flux FluxOr; hits give low values | 0.37% of 340,000 active | Q12809 | activity change, % at 1.84 µM;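 active = maximum activity change below -70%; inconclusive = maximum activity change between -70% and -50%; inactive = maximum activity change above -50%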; also: % is scaled to controls: 0 for no effect and ±100 for the full control effect
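U2OS cells were transduced with wild-type KCNH2 virus (2.03 x 10^8 / mL) for 4 h at room temperature, then cultured overnight at 37 C. Thallium flux was read with FluxOr dye. Rate constants were normalized to DMSO controls.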
CBFb-RUNX1 inh – CBF-beta/RUNX1 interaction disruption. 230,000 tested, under 10 active. Q01196+Q13951. AlphaScreen CBFb-His/RUNX1-biotin binding, biochemical. Potency, µM (top dose mostly 59.8 µM), without a hit: at the top dose activity, negative = inhibition, usual class: inhibitors; also: % of control where 0% means no effect
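AlphaScreen proximity signal reports loss of binding between His-tagged CBF-beta and biotin-labelled RUNX1, each at 30 nM. Proteins are pre-associated for 20 minutes, compounds added for 15 minutes, then beads for 90 minutes, all at ambient temperature.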
PLK1 PBD inh – blocks phosphopeptide binding to human PLK1 polo-box domain | Plk1 PBD binding of FITC phosphopeptide, fluorescence polarization | 2.8% of 360,000 active | Potency, µM, inactives show max response, negative = inhibition, most hits filed as inhibitors | P53350; also: potency is read from the fitted curve at half-maximal effect; series mostly up to about 57 µM; % is scaled to controls: 0 for no effect and ±100 for the full control effect; nearly all actives have a fitted effect of over 65% in size
* marks the source's active call; other numbers are inactive results; i = inactive; ? = inconclusive; nt = no result shown; ! = not confirmed by another sample; [ ] = dose if it differs, or a comment. Most compounds without a hit are left out; they make up all but 3.8% or so of the library. Unless noted, calls follow the shape of the dose curve; as a rule, active = well fitted curve in the direction sought with a large enough effect; inconclusive = small, poorly fitted or top-dose-only effect, or another doubt; inactive = no such curve, though single readings can be large; an effect the other way counts as inactive or inconclusive.

SMILES	MBNL1 CUG block	VDR inh	KCNH2 3.1 block	KCNH2 WT inh	CBFb-RUNX1 inh	PLK1 PBD inh
Cc1ccc(N/N=C/c2c(C)c(C#N)c(=O)n(C)c2O)cc1C	?	?	-10.6	0.2	6.7%	23.8µM*
CCCc1nnc(SCC(=O)N2CCOCC2)n1CCCOC	-15.8%	-15.3%	-19.7	-10.4	4.3%	16.8µM*
CCCn1c(N2CCN(C(=O)/C=C/C(=O)O)CC2)nc2ccccc21	-5.9%	-5.7%	25.2	6.7	nt	10.5%
CCOC(=O)c1c(NC(=O)c2cc(-c3ccc(Cl)s3)nc3ccccc23)sc(C(N)=O)c1C	?	3.1%	4.9	-4.3	10.1%	-10.3%
COc1ccc(OC)c(NC(=O)c2c(NCc3cccs3)sc3c2CCCCC3)c1	nt	6.5%	nt	nt	nt	nt
O=S(=O)(O)c1cc(O)c2cc(Nc3ccccc3)ccc2c1	nt	?	-3.9	-10.6	nt	18.9µM*
CC[C@H](C)[C@H](NC(=O)[C@H](CC(=O)O)NC(=O)[C@H](CC(C)C)NC(=O)[C@H](NC(C)=O)C(c1ccccc1)c1ccccc1)C(=O)N[C@H](C(=O)N[C@@H](Cc1c[nH]c2ccccc12)C(=O)O)[C@@H](C)CC	nt	3.4%	nt	nt	6.3%	nt
COc1ccc(NC(=S)N2CCC(C(=O)c3ccc(Cl)cc3)CC2)cc1	nt	-10.5%	15.7	-37.0	nt	3.5%
Cc1[nH]n(-c2ccccc2)c(=O)c1CCO	-6.7%	-1.8%	-8.0	?	0.8%	-14.0%
CCOc1ccc(Nc2oc(/C=C/c3ccc(OC)c(OC)c3)nc2C#N)cc1	nt	-8.7%	nt	nt	nt	nt
Cc1ccc(C(=O)/C=C/N(C)C)o1	3.8%	-2.4%	40.5	i	1.3%	-11.7%
CCOc1ccccc1-c1nnc2n1N=C(c1cccc(OC)c1)CS2	nt	nt	nt	nt	5.4%	nt
COc1ccc2ccccc2c1C(O)c1nccn1C (stereo unspecified)	?	-18.0%	-6.5	-3.1	1.1%	23.8µM*
Cc1cccc(NS(=O)(=O)c2cccc(C(=O)NCC3(N4CCCCC4)CCCCC3)c2)c1	nt	-3.8%	-47.6	11.5	nt	-13.8%
O=C(CCCN1C(=O)/C(=C\c2cccs2)SC1=S)Nc1ccc(O)cc1C(=O)O	?	-15.9%	-7.7	-5.7	nt	-4.0%
CCC(CC)C(=O)Nc1c2c(nn1-c1ccc(F)cc1)CS(=O)(=O)C2	-5.1%	9.3%	-80.6*	2.7	nt	-7.6%
CCCC/C=C1/CCC(CN(C)C)C1=O (stereo unspecified)	nt	?	2.0	-11.6	nt	11.9µM*
CCOc1ccc(CNC(=O)C2CCN(S(=O)(=O)c3cn(C)cn3)CC2)cc1	nt	-0.2%	nt	nt	nt	nt
O=C(CCC(=O)c1cccs1)OCc1nnc(-c2ccccc2)o1	1.7%	-13.5%	2.5	6.8	3.3%	26.7µM*
COc1cc2c(cc1OC)[C@@H]1O[C@](CCCCN3C(=O)c4ccccc4C3=O)(C2)Oc2cc(C)n(-c3ccccc3)c(=O)c21	9.2%[11.5 µM]	nt	nt	nt	nt	nt
CCc1nnc(NC(=O)c2ccccc2NC(=O)C2CCN(C(=O)c3ccco3)CC2)s1	nt	-19.1%	nt	nt	nt	nt
c1nc(NCCN2CCOCC2)c2cc(-c3ccoc3)ccc2n1	nt	44.7µM*	nt	nt	nt	nt
O=C(/C=C/c1ccc(Cl)c(Cl)c1)NC1=NCCS1	1.7%	-22.1%	-3.1	-4.0	-1.3%	21.2µM*
CCN(CC)c1cccc(OC2=NS(=O)(=O)c3ccccc32)c1	22.1%	-4.4%	-1.0	-1.6	-11.5%	3.36µM*
CCOc1ccc(NC(=O)Nc2ccc(Cc3ccncc3)cc2)cc1	-3.1%	5.6%	-0.2	1.0	8.7%	1.0%
SMILES	MBNL1 CUG block	VDR inh	KCNH2 3.1 block	KCNH2 WT inh	CBFb-RUNX1 inh	PLK1 PBD inh
CC(C)(C)NC(=O)NC(=O)CSc1ncc(C(F)(F)F)cc1Cl	1.1%	?	0.4	17.5	-0.2%	29.9µM*
Cc1cc(Cl)n2c(nc3ccccc32)c1C#N	17.8%	39.8µM*	-10.4	3.7	-4.4%	?
CCC[C@@H]1NC(=O)[C@@H](NC(C)=O)CSSC[C@@H](C(N)=O)NC(=O)CNC(=O)[C@H](Cc2c[nH]c3ccccc23)NC(=O)[C@H](CCCN=C(N)N)NC(=O)[C@H](Cc2ccc3ccccc3c2)NC(=O)[C@H](Cc2cnc[nH]2)NC(=O)[C@H](CCCN=C(N)N)NC1=O	nt	-0.6%	nt	nt	15.3%	nt
Cc1cccc(C(=O)Nc2nnc(-c3ccc(C(C)(C)C)cc3)s2)c1	-5.7%	?	-89.0*	-2.8	2.8%	-7.3%
Oc1ccc(N=Nc2ccc3c(c2)OCCO3)c2cccnc12	18.0%	1.7%	8.5	2.3	nt	26.7µM*
COc1ccc2cc(C3CC(c4ccco4)=NN3S(C)(=O)=O)c(Cl)nc2c1 (stereo unspecified)	nt	-16.9%	-2.2	-21.4	-6.4%	-17.5%
COc1ccc(C2CC(=O)N(CC(=O)Nc3cccc(C)c3C)c3ccccc3S2)cc1OC (stereo unspecified)	nt	-4.7%	nt	nt	nt	nt
Cc1ccc(NC(=O)C2CCN(C(=O)c3ccco3)CC2)cc1	-5.7%	-12.5%	-85.4*	-19.7	nt	-1.0%
Clc1ccc(-c2csc(NNC3=NCCCCC3)n2)cc1	13.9%	50.1µM*	-8.5	14.4	-29.7%	?
CCCCN(C)CC(O)Cn1cc(/C=C/C(=O)c2cccs2)c2ccccc21 (stereo unspecified)	5.6%	-11.9%	-14.3	0.0	7.7%	31.0%
CC(=O)Nc1ccc(/C=N/NC(=O)c2cc3cc(C)ccc3nc2C)cc1	2.3%	3.8%	-2.4	5.3	-2.5%	-0.4%
Cc1ccc(N2CCN(C(=S)c3ccc(-c4ccccc4[N+](=O)[O-])o3)CC2)cc1	-7.8%	?	21.0	3.6	nt	9.47µM*
CC(Sc1nc(C(C)(C)C)cc(-c2ccccc2)c1C#N)C(=O)Nc1ccccc1 (stereo unspecified)	nt	?	20.6	0.7	21.6%	11.9µM*
Cc1cccc(CNC(=O)C2CCN(c3nn4cc(-c5ccc(F)cc5)nc4s3)CC2)c1	nt	9.0%	nt	nt	nt	nt
COc1ncnc2c1ncn2CCCNCC(c1ccccc1)c1ccccc1	nt	nt	15.4	-5.0	nt	-13.2%
Cc1c(C(=O)N(Cc2ccc(N(C)C)cc2)CC2CCCO2)oc2ccc(Br)cc12 (stereo unspecified)	nt	13.3%	nt	nt	nt	nt
CCCC[C@@]1(C2CCCC2)Cc2cc(OCC(=O)O)c(Cl)c(Cl)c2C1=O	nt	50.1µM*!	13.4	-1.1	13.9%	-26.5%
COc1ccc(CCNC(=O)CCCCn2c(=O)c3ccccc3n(Cc3ccccc3Cl)c2=O)cc1OC	nt	3.1%	nt	nt	nt	nt
COc1ccc(-n2nc3c(c2NC(=O)COc2ccccc2)CS(=O)C3)cc1 (stereo unspecified)	-0.7%	-7.3%	nt	25.3	nt	-2.3%
Cc1[nH]ncc1N=Cc1ccc([N+](=O)[O-])cc1	?	-13.9%	-14.1	1.0	11.3%	21.2µM*
CCOC(=O)CC(NC(=O)CCc1c(C)nc2c(c1C)c(=O)n(C)c(=O)n2C)c1ccc(OCC)c(OC)c1 (stereo unspecified)	nt	-9.8%	nt	nt	nt	nt
O=C(c1cccn2c(=O)c3cc(Cl)ccc3nc12)N1CCN(Cc2ccc3c(c2)OCO3)CC1	?	-7.9%	-82.8*	7.9	0.9%	-2.7%
